Screening results as filed in PubChem.
The full list was thinned out, with hits kept by preference.
ALOX12 inh – inhibitors of human 12S-lipoxygenase ALOX12. P18054. purified 12hLO, xylenol orange hydroperoxide absorbance. hit rate 1.1% among 580,000. AID 1671190. Potency, µM (doses to about 108 µM), most hits filed as inhibitors
Target sequence (P18054 whole entry, looked up): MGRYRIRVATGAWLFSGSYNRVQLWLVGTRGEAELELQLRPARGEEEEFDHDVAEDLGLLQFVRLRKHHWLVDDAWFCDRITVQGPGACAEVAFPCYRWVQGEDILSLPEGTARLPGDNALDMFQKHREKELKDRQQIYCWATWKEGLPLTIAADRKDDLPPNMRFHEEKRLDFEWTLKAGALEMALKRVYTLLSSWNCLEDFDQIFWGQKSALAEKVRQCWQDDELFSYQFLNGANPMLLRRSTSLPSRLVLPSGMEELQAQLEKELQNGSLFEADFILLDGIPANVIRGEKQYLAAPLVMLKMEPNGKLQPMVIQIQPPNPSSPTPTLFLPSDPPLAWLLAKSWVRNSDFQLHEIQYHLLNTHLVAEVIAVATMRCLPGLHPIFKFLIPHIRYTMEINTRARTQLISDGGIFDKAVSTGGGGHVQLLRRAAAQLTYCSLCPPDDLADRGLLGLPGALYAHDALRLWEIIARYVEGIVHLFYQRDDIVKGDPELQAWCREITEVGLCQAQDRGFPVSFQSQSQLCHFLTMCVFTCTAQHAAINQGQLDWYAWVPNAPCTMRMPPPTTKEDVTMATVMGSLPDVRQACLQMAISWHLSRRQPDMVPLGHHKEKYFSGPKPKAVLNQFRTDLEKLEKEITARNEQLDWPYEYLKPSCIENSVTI
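Hydroperoxide product was detected by ferrous iron/xylenol orange as the 573 to 405 nm absorbance ratio. Arachidonic acid at 40 uM (final) was turned over for 30 min at room temperature by 150 nM human 12hLO, pH 7.0 Hepes buffer, after 15 min compound preincubation.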
DT40 TDP1 CPT – DT40-hTDP1 cell growth loss with CPT | chicken DT40 Tdp1-/-;hTDP1 cells + 20 nM CPT, ATP luminescence, 48 h | Potency, µM (top dose mostly 46.2 µM), actives largely listed as inhibitors | hit rate 12% among 420,000 | AID 686979; note: nearly all actives have a fitted effect of over 55% in size
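Cell growth measured by CellTiter-Glo luminescence after a minimum 48 h, 37 C compound exposure with 20 nM CPT in Tdp1-knockout DT40 cells stably expressing hTDP1, seeded 400/well; qHTS titration format.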
DT40 TDP1 no CPT – qHTS for Inhibitors of human tyrosyl-DNA phosphodiesterase 1 (TDP1): qHTS in cells in absence of CPT. AID 686978, 2013. DT40 Tdp1-/- hTDP1 cells, no CPT, ATP luminescence, 48 h. hit rate 15% among 420,000. Potency, µM (titrated, usually from 46.2 µM), hits mostly inhibitors; note: nearly all actives have a fitted effect of over 55% in size
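Chicken DT40 Tdp1-/- cells stably complemented with human TDP1 were seeded at 400 cells/well with DMSO in place of 20 nM camptothecin. After compound pinning, cells grew at least 48 hr at 37 °C; viability read by CellTiter-Glo luminescence.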
HT1080 IDH1KD tx – toxicity to HT-1080 IDH1 knockdown cells (counter line); Potency, µM (series often up to 46.1 µM), actives largely listed as cytotoxic; HT-1080 IDH1 knockdown viability, ATP luminescence, 48 h; hit rate 2% among 360,000
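HT-1080-IDH1KD cells (IDH1 knocked down), 750/well in RPMI with 5% FBS, treated with compound 48 h at 37 degrees C. Viability by CellTiter-Glo luminescence, normalised to DMSO and no-cell wells; concentration-response curves classed.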
HT1080-NT tox – kills 2HG-producing HT-1080-NT fibrosarcoma cells | hit rate 1.6% among 360,000 | Potency, µM (series often up to 46.1 µM), actives largely listed as cytotoxic | HT-1080-NT fibrosarcoma viability, CellTiter-Glo ATP luminescence, 48 h;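 note: NT is the 2HG producing partner of a matched IDH1 knockdown line; nearly all actives have a fitted effect of over 55% in size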
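Toxicity toward the 2HG-producing NT line was scored as %Activity, normalised to DMSO and no-cell wells, from CellTiter-Glo luminescence after 48 hours' treatment.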
IL1B secr inh – blocks inflammasome-driven IL-1 beta release. THP-1 LPS/ATP IL-1B secretion, AlphaLISA, 16 h; active compounds read low. hit rate 4.7% among 360,000. activity change, % at 57.5 µM. AID 743279; in the data active = activity change below about -50%; inconclusive = mostly about -30% to -49%
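THP-1 cells pretreated 1 hr with compounds (up to 57.5 uM final), then stimulated with LPS (250 ng/mL final) plus ATP (1.25 mM final); secreted IL-1B measured by AlphaLISA after 16 hr, decreased signal indicating inhibition.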
Each line names hits and unclear results; the compound was inactive in the other large screens. Unless noted, calls come from the whole dose curve; as a rule, active = well fitted curve in the direction sought with a large enough effect; inconclusive = small, poorly fitted or top-dose-only effect, or another doubt; inactive = no such curve, though single readings can be large; an effect the other way counts as inactive or inconclusive.

N#Cc1ncn(Cc2nnc(-c3ccccc3)o2)n1	none (no result: DT40 TDP1 CPT, DT40 TDP1 no CPT, HT1080 IDH1KD tx, HT1080-NT tox, IL1B secr inh)
COc1ccc(OC)c(C(=O)c2c(C)oc3cc(Br)c(O)c(CN(C)C)c23)c1	ALOX12 inh inconclusive, DT40 TDP1 CPT inconclusive, DT40 TDP1 no CPT 21µM
O=C(Nc1ccc(Oc2ccccc2)cc1)c1ccc(F)c(S(=O)(=O)N2CCN(c3ccccc3F)CC2)c1	DT40 TDP1 CPT 5.8µM, DT40 TDP1 no CPT 4.6µM (no result: HT1080 IDH1KD tx, HT1080-NT tox, IL1B secr inh)
COc1ccc(C(=O)OCc2ccc(Br)cc2)cc1OC	none (no result: DT40 TDP1 CPT, DT40 TDP1 no CPT, HT1080 IDH1KD tx, HT1080-NT tox, IL1B secr inh)
Cn1c(=O)c2c(nc(SCCCCC#N)n2Cc2ccccc2Cl)n(C)c1=O	none (no result: DT40 TDP1 CPT, DT40 TDP1 no CPT, HT1080 IDH1KD tx, HT1080-NT tox, IL1B secr inh)
CCOc1cccc(CNC(=O)C2Cn3cccc3C(=O)N2)c1 (stereo not drawn)	none (no result: DT40 TDP1 CPT, DT40 TDP1 no CPT, HT1080 IDH1KD tx, HT1080-NT tox, IL1B secr inh)
COc1ccc(/C=C2/SC(=O)NC2=O)cc1	DT40 TDP1 CPT inconclusive
COc1cc(/C=C2\SC(=S)N(Nc3ncc(C(F)(F)F)cc3Cl)C2=O)ccc1O	DT40 TDP1 CPT 21µM, DT40 TDP1 no CPT inconclusive, IL1B secr inh inconclusive (no result: ALOX12 inh)
CCN(CC)CCNC(=O)c1cc2c(s1)-c1ccccc1SC2	DT40 TDP1 CPT 23µM, DT40 TDP1 no CPT 16µM, HT1080 IDH1KD tx inconclusive, HT1080-NT tox inconclusive
CCn1cc(S(=O)(=O)N2CCCCC2c2nc(C3CC3)n[nH]2)cn1 (stereo not drawn)	none (no result: DT40 TDP1 CPT, DT40 TDP1 no CPT, HT1080 IDH1KD tx, HT1080-NT tox, IL1B secr inh)
CCOc1cc(C(=O)N2CCN(C(=O)OC(C)(C)C)CC2)ccc1OC	none (no result: DT40 TDP1 CPT, DT40 TDP1 no CPT, HT1080 IDH1KD tx, HT1080-NT tox, IL1B secr inh)
CC(=O)c1c(C)[nH]c(C(=O)OCC(=O)NCCc2ccc(F)cc2)c1C	DT40 TDP1 CPT inconclusive, DT40 TDP1 no CPT 23µM
Cc1ccc(C(=O)C(OC(=O)c2ccc(N(C)C)cc2)c2ccccc2)cc1 (stereo not drawn)	none (no result: DT40 TDP1 CPT, DT40 TDP1 no CPT, HT1080 IDH1KD tx, HT1080-NT tox, IL1B secr inh)
CCC(=O)Nc1nonc1-c1nc2ccccc2n1CCC(C)C	DT40 TDP1 CPT inconclusive, DT40 TDP1 no CPT 9.2µM, HT1080 IDH1KD tx inconclusive
Fc1ccc(Br)cc1C1C=C(c2ccc(Br)s2)Nc2ncnn21 (stereo not drawn)	DT40 TDP1 CPT 0.92µM, DT40 TDP1 no CPT 0.65µM, HT1080 IDH1KD tx 1.2µM, HT1080-NT tox 1.3µM (no result: ALOX12 inh)
Cc1ccc(C(=O)CSc2nnc(COc3cccc4cccnc34)o2)cc1	DT40 TDP1 CPT 10.3µM, DT40 TDP1 no CPT 23.1µM, HT1080 IDH1KD tx inconclusive, HT1080-NT tox inconclusive, IL1B secr inh inconclusive
CC(C)(C)c1ccc(CC(=O)N2CCC2(C)C(=O)Nc2cccc3ccccc23)cc1 (stereo not drawn)	DT40 TDP1 CPT inconclusive, DT40 TDP1 no CPT inconclusive, HT1080 IDH1KD tx inconclusive, HT1080-NT tox inconclusive
Cc1ccc(C(=O)Nc2ccc(Br)c(C(F)(F)F)c2)cc1	DT40 TDP1 CPT inconclusive, DT40 TDP1 no CPT 23.1µM, HT1080 IDH1KD tx inconclusive, IL1B secr inh inconclusive
NC1=Nc2cccc3cccc1c23	DT40 TDP1 CPT inconclusive, DT40 TDP1 no CPT 16µM, HT1080 IDH1KD tx inconclusive, HT1080-NT tox inconclusive, IL1B secr inh -65
CN(C)C(=O)c1ccc(-c2ccc(N3CCCCCC3)nc2)cc1	none (no result: DT40 TDP1 CPT, DT40 TDP1 no CPT, HT1080 IDH1KD tx, HT1080-NT tox, IL1B secr inh)
CCOC(=O)N1CCN(CC(=O)N2c3ccccc3CCc3ccccc32)CC1	DT40 TDP1 no CPT inconclusive
COc1ccccc1NS(=O)(=O)c1cc(N/C(=N\S(=O)(=O)c2ccccc2)c2ccc(F)cc2)ccc1Cl	DT40 TDP1 CPT 18µM (no result: DT40 TDP1 no CPT)
O=C(O)CSCC(=O)N1CCN(c2ncnc3scc(-c4ccccc4)c23)CC1	none
COc1cccc(-c2nc(NCCc3c[nH]c4ccc(OC)cc34)c3ccccc3n2)c1	DT40 TDP1 CPT inconclusive, DT40 TDP1 no CPT inconclusive (no result: HT1080 IDH1KD tx, HT1080-NT tox, IL1B secr inh)
CC(=O)n1cc([C@H]2C=C(C(=O)Nc3ccccc3)O[C@@H](OCc3ccc(CO)cc3)C2)c2ccccc21	DT40 TDP1 CPT 8.2µM, DT40 TDP1 no CPT 9.2µM (no result: ALOX12 inh)
CCC1CN(C(=O)NCc2ccccc2)c2ccccc2O1 (stereo not drawn)	DT40 TDP1 no CPT inconclusive
Cn1c(=O)c2c(ncn2CCC(=O)Nc2ccc(F)cc2)n(C)c1=O	none (no result: DT40 TDP1 CPT, DT40 TDP1 no CPT, HT1080 IDH1KD tx, HT1080-NT tox, IL1B secr inh)
COc1ccc(C(=O)N2CCCc3ccccc32)cc1OC	none
CCOc1cc(C)c(C(C)C)cc1S(=O)(=O)NC1CC(C)(C)NC(C)(C)C1	none (no result: DT40 TDP1 CPT, DT40 TDP1 no CPT, HT1080 IDH1KD tx, HT1080-NT tox, IL1B secr inh)
O=S(=O)(c1ccc(Cl)cc1)c1cc(O)ccc1O	none
CC(NC(=O)c1cc(S(N)(=O)=O)ccc1F)c1ccc2c(c1)OCCCO2 (stereo not drawn)	none (no result: DT40 TDP1 CPT, DT40 TDP1 no CPT, HT1080 IDH1KD tx, HT1080-NT tox, IL1B secr inh)
CN(C)c1nc(=NCc2cccs2)ss1	ALOX12 inh 16µM, DT40 TDP1 CPT 0.026µM, DT40 TDP1 no CPT 0.029µM, HT1080 IDH1KD tx inconclusive, IL1B secr inh -60
